Screening data as filed in PubChem.
An excerpt weighted towards active compounds, which were near 1.7% of everything screened.
GLP-1R inv ag: qHTS of GLP-1 Receptor Inverse Agonists (Inhibition Mode). HEK293 GLP-1R CRE-luciferase, luminescence, 24 h; GLP-1R form is constitutively active. Potency, µM (titrated, usually from 38.3 µM), without a hit: at the highest dose activity change, negative = inhibition, usual class: inhibitors. 1.6% of 410,000 active. AID 624417, 2012; note: % is set by controls: 0 for no effect and ±100 for the full control effect; nearly all actives have a fitted effect of over 55% in size
Target sequence (P43220 whole entry, looked up): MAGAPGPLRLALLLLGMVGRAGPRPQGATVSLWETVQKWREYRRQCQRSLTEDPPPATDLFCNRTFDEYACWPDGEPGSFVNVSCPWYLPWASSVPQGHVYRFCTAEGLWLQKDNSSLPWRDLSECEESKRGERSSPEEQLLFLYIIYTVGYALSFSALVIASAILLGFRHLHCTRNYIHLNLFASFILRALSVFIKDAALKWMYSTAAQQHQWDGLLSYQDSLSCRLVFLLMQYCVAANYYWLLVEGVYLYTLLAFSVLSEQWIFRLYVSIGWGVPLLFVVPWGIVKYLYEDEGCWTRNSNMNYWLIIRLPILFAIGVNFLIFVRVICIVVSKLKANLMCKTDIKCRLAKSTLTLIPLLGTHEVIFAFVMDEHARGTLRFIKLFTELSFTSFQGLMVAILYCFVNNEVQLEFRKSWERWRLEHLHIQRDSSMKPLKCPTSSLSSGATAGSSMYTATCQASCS
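Seeding at 200 cells/uL, 12 h culture, 24 hr compound treatment, then luciferase reagent and a luminescence read; cells are HEK293 stably expressing a constitutively active GLP-1R plus cAMP-responsive luciferase.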
HEK293 tox: qHTS of GLP-1 Receptor Inverse Agonists: Cytotox Screen; HEK293 cAMP-luciferase reporter cells, luminescence, 24 h; Potency, µM (series often up to 38.3 µM), for the others: at the top dose activity change, negative = inhibition, actives largely listed as inhibitors; 0.13% of 410,000 active; AID 624418, 2012;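 note: loss of luciferase light is scored as toxicity; % is set by controls: 0 for no effect and ±100 for the full control effect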
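MLSMR compounds, 24 hr on cells at 37 deg C/5% CO2; luminescence after luciferase reagent (12 min RT). Inhibition counted as the undesired cytotoxic outcome.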
GLP1R ag: qHTS of GLP-1 Receptor Agonists. Glucagon-like peptide 1 receptor (Homo sapiens), P43220. HEK293 GLP-1R CRE-luciferase, luminescence, 4-6 h; cells express a hypersensitive GLP-1R form. Potency, µM (titrated, usually from 45.6 µM), for inactives: at the top dose activation, hits mostly activators. 0.007% of 380,000 active; note: % of control where 0% means no effect
* hit, by the source's call; ? = inconclusive; . = no result given. Calls come from the whole dose curve; as a rule, active = well fitted curve in the direction sought with a large enough effect; inconclusive = small, poorly fitted or top-dose-only effect, or another doubt; inactive = no such curve, though single readings can be large; an effect the other way counts as inactive or inconclusive. Potency is the fitted concentration of half-maximal effect.

SMILES | GLP-1R inv ag | HEK293 tox | GLP1R ag
CC1(C(=O)NS(=O)(=O)Cc2cccc(Cl)c2)CCN1C(=O)C1(c2ccc(Cl)cc2)CCC1 (stereo not drawn) | ? | 0.5% | -7.4%
CNc1ccccc1C(C)(C)c1cc(C)[nH]n1 | ? | -22.0% | -7.3%
c1ccc(CN2CCN(C(c3ccccc3)c3nnnn3Cc3ccccc3)CC2)cc1 (stereo not drawn) | ? | 9.7% | 1.4%
CCCCCC(=O)N1C[C@@H](n2cc(-c3ccc(F)cc3)nn2)[C@H](O)C[C@@H]1c1ccccc1 | ? | -11.6% | 8.3%
CCOc1ccc2nc(Cl)c(C3CC(c4ccc(C)cc4)=NN3C(=O)CCCC(=O)O)cc2c1 (stereo not drawn) | 8.0% | -7.3% | .
CCN1CCN(CCCNC(=O)c2ccc3c(c2)N(Cc2ccccc2)CCS3)CC1 | ? | ? | 13.4%
Cc1ccc2c(c1)N(C(=O)CCC(=O)NC1CCN(Cc3ccccc3)CC1)CC(C)O2 (stereo not drawn) | ? | -12.1% | -5.2%
CC(C(=O)NC(C)(C)C)N(Cc1cccs1)C(=O)CCN1CCc2ccccc21 (stereo not drawn) | 10µM* | -6.0% | 13.3%
COc1cccc(CNC(=O)C(Cc2ccccc2)n2cccc2)c1 (stereo not drawn) | ? | 7.6% | 17.6%
COc1ccc(N(CC(=O)Nc2ccc(Cl)cc2)S(=O)(=O)c2c(C)n[nH]c2C)cc1 | ? | 20.6% | -4.3%
COc1ccc(NC(=O)CN(C)C(=O)c2cccc(S(=O)(=O)N3CC4(C)CC3CC(C)(C)C4)c2)cc1 (stereo not drawn) | 11.2µM* | -22.3% | 20.6%
Clc1cccc(CNc2ccn3nc(-c4cccs4)cc3n2)c1 | -25.9% | -2.7% | 9.9%
COC(=O)N/N=C/c1cn(CCCOc2ccccc2)c2ccccc12 | 10µM* | 6.9% | 4.3%
CCn1c2ccccc2c2cc(CN3CCN(Cc4ccccc4Cl)CC3)ccc21 | ? | 1.0% | .
CC12CCC(O)CC1=CCC1C2CCC2(C)c3[nH]ncc3CC12 (stereo not drawn) | 62.8% | -11.6% | 5.1%
CC(Sc1nc2ncc(Cl)cc2[nH]1)C(=O)Nc1ccccc1[N+](=O)[O-] (stereo not drawn) | -18.0% | -16.8% | -1.1%
COc1ccc(N(C(=O)COc2ccc(Br)cc2)S(=O)(=O)c2ccc(C)cc2)cc1 | 11.6% | 8.6% | .
NC(N)=N/N=C/c1ccc(Br)cc1 | 5.01µM* | ? | -4.8%
CCCCN=C(NNc1ccc(Br)cc1)C(=O)OCC | ? | -20.3% | 1.7%
O=C1Nc2cc(C(=O)NCCCN3CCCC3)ccc2S/C1=C\c1ccccc1 | 10µM* | -5.0% | 19.4%
O=C(O)CCn1cc(/C=C\C(=O)c2ccc(Cl)cc2)c(-c2cccc(Br)c2)n1 | 12.6µM* | 3.9% | -0.8%
Cc1ccc(Cc2nc3ccccc3nc2SCC(=O)NCCC(C)C)cc1 | 10.0% | -1.1% | 0.7%
O=c1c2sc(-c3ccccc3)cc2nc2n1CCCCC2 | ? | 28.7% | 7.2%
COc1cc(/C=N/NC(=S)NC2CC3C=CC2C3)cc(OC)c1OC (stereo not drawn) | ? | ? | 18.9%
O=C(CCSc1nc(-c2ccccc2)c(-c2ccccc2)o1)N1CCCCC1 | ? | -5.1% | 13.2%
SMILES | GLP-1R inv ag | HEK293 tox | GLP1R ag
F[B-](F)(F)c1cncc2ccccc12 | -7.0% | 3.1% | 1.9%
CC(C)CCNC(=O)C(=O)Nc1ccccc1 | 17.3% | -7.1% | 12.7%
CC1CCCN(c2ccc(C(=O)Nc3ccc4c(c3)OCO4)cc2[N+](=O)[O-])C1 (stereo not drawn) | ? | -30.4% | 10.6%
O=C(CC1C[C@H](C(=O)N2CCOCC2)[C@@]2(CCC3CCCC3)c3[nH]c4ccccc4c3CCN2C1=O)NCC12CC3CC(CC(C3)C1)C2 (stereo partly drawn) | 7.9% | 2.0% | 0.8%
Cc1c(C(=O)OCc2ccccc2)[nH]c2c1C(=O)CC(c1ccc(C(C)(C)C)cc1)C2 (stereo not drawn) | -1.8% | 2.9% | .
COc1cc(OC)cc(-c2c(C#Cc3ccsc3)c3cc(-c4ccc(CN5CCOCC5)cc4)ccc3n2C)c1 | -24.4% | -0.1% | 6.7%
Cc1ccc2ncc(C(=O)c3ccc(C)c(C)c3)c(S(=O)(=O)c3ccc(F)cc3)c2c1 | 12.6µM* | -17.4% | .
Clc1ccc(CSc2nnc(-c3ccc4c(c3)OCO4)o2)cc1 | -23.5% | -7.9% | -17.3%
O=[N+]([O-])c1ccc(NN=Cc2cc(Br)ccc2O)nc1 | 2.82µM* | ? | 10.9%
O=[N+]([O-])c1ccc(NN=Cc2cccc(O)c2)nc1 | ? | -17.3% | 14.2%
Cc1ccc(S(=O)(=O)N(CC(=O)Nc2ccccc2C(=O)O)c2cccc(Cl)c2C)cc1 | 8.91µM* | -16.4% | -9.6%
O=C(N[C@@H](Cc1ccccc1)C(=O)N1CCC2(CC1)NCCc1[nH]cnc12)c1cccc(Br)c1 | 10µM* | -21.5% | 8.0%
COc1ccccc1CNS(=O)(=O)c1ccc(-n2cnnn2)c(OC)c1 | 11.0% | -3.3% | 9.9%
C#CCSc1nc2sc3c(c2c(=O)n1-c1cccc(OC)c1)CCN(C(C)=O)C3 | 13.2% | -12.1% | 2.9%
Cc1ccc(Cn2ccsc2=NC(=O)CCl)cc1 | 10µM* | -40.4% | 19.6%
COCCNC(=O)CCCn1c(SCc2ccccc2Cl)nc2c(sc3ccccc32)c1=O | -0.1% | -5.2% | .
COc1ccc(-c2sc(NC(C)=O)nc2-c2ccccc2)cc1 | ? | 48.1% | -3.6%
O=C1Nc2ccccc2-n2nnnc2C1N1CCN(C(=O)c2ccco2)CC1 (stereo not drawn) | -9.2% | 20.6% | .
Cc1ncc(C(O)c2ccc(N(C)C)cc2)n1Cc1ccccc1 (stereo not drawn) | -19.4% | 3.4% | 6.0%
Cc1cccc(N(Cc2ccccc2)C(=O)CCl)c1 | 10µM* | -27.4% | 1.4%
NC(=S)NN=C1CCCCCCCC1 | ? | ? | 0.0%
Cc1cc(C)c(S(=O)(=O)N2CCN(C(=O)c3ccc4c(c3)OCO4)CC2)c(C)c1 | ? | -1.8% | 1.9%
CS(=O)(=O)Cc1cccc(C(=O)NN(c2ccccc2)c2ccccc2)c1 | 19.2% | 11.9% | -1.2%
Cc1noc(C)c1COc1ccccc1C(=O)N(C)CC(=O)Nc1ccc(Cl)c(Cl)c1 | 10µM* | -9.5% | 0.7%
O=S1(=O)CC(N2CCCCC2)CN1Cc1cn(Cc2ccc(F)cc2)nn1 (stereo not drawn) | 7.2% | -4.6% | 10.2%
CC(C)c1ccc(Nc2nc(NCc3ccco3)nc(N3CCOCC3)n2)cc1 | 2.24µM* | -9.2% | 8.6%
O=C(CSc1ccccc1)N1CCc2c([nH]c3ccccc23)C1c1ccc(Cl)cc1 (stereo not drawn) | 5.01µM* | 0.9% | .
Cc1ccc(-c2cc(=O)c3cc(F)ccc3[nH]2)cc1 | -16.0% | -0.3% | 0.6%
